Source: PubChem BioAssay (NCI)
The panel holds about 79,000 compounds, 15% with a hit somewhere; the sample as a whole holds those more often. Activity calls are given as the source filed them. Rule as the data show it: active = growth inhibition above about 70%; inactive = the rest.

Legend:
[1] = NCI Yeast Anticancer Drug Screen. Data for the rad50 strain (AID 155);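 also: 0% = growth of vehicle-only cultures of the same strain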; conditions: S. cerevisiae rad50 strain growth inhibition; at 50.0 µM; hits give high values
In short: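 Vehicle-treated cultures provide the reference for the growth inhibition reported for compound-exposed, repair-deficient yeast.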

[2] = NCI Yeast Anticancer Drug Screen. Data for the mec2-1 strain (AID 157); conditions: S. cerevisiae mec2-1 strain, at 50.0 µM, hits give high values
In short: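 Cells of the genetically defined mec2-1 yeast strain are incubated with test compound. Inhibition of growth is calculated against vehicle-treated controls.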

[3] = NCI Yeast Anticancer Drug Screen. Data for the sgs1 mgt1 strain (AID 161);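 also: 0% = growth of cultures given vehicle only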; conditions: S. cerevisiae sgs1 mgt1 strain, at 50.0 µM, hits give high values
In short: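 Mutant yeast exposed to compound; growth scored against vehicle-only wells.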

[4] = NCI Yeast Anticancer Drug Screen. Data for the cln2 rad14 strain (AID 165);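 also: 0% = growth equal to vehicle treated cultures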; conditions: S. cerevisiae cln2 rad14 strain, at 50.0 µM, hits give high values
In short: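 The screen exposed genetically defined yeast (cln2 rad14) to test compounds and scored growth inhibition relative to vehicle-treated controls.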

[5] = NCI Yeast Anticancer Drug Screen. Data for the bub3 strain (AID 167); conditions: S. cerevisiae bub3 mutant strain, at 50.0 µM, hits give high values
In short: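 Mutant yeast screening strain plus compound; vehicle-treated cultures serve as the 0% inhibition reference.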

[6] = NCI Yeast Anticancer Drug Screen. Data for the mlh1 rad18 strain (AID 175); conditions: S. cerevisiae mlh1 rad18 strain growth inhibition; at 50.0 µM; hits give high values
In short: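 Compound-treated yeast growth, normalised to vehicle controls. Strain bears defined DNA repair mutations.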

Measured: growth inhibition

Cc1nn(C(=O)CC(=O)Nc2ccccc2Cl)c(C)c1N=Nc1ccccc1Cl
inactive: [1] -11.3% | [2] 1.8% | [3] -29.1% | [4] 35.1% | [5] -8.55% | [6] -23.1%

COc1cc(C2=N/C(=C\c3cccc([N+](=O)[O-])c3)C(=O)O2)cc(OC)c1OC
inactive: [1] -0.45% | [2] -7.25% | [3] 11.6% | [4] -8.05% | [5] -0.2% | [6] -22.5%

C=CCN1C(=O)CS/C1=N\NC(=O)c1c(C)nc2sccn12
inactive: [1] -16.3% | [2] -4.15% | [3] -8.95% | [4] -7.4% | [5] -22.8% | [6] -28.4%

CCN(CC)CCNc1c2ccc(Cl)cc2nc2c1c(C)nn2C
inactive: [1] -7.05% | [2] 9.15% | [3] 18.9% | [4] 21% | [5] 33.1% | [6] 6.95%

CCCCCCCCOC(=O)C(C)OC(C)=O (stereo unspecified)
inactive: [1] 17.2% | [2] 2.05% | [3] 2.3% | [4] 13.8% | [5] 12.3% | [6] 12.1%

COc1ccc2nc3c(Cl)cccc3c(Cl)c2c1
inactive: [1] 28.4% | [2] 38.5% | [3] 3.4% | [4] 4.6% | [5] 7.35%
active: [6] 81.5%

N#C/C(=C\c1ccco1)c1ccc([N+](=O)[O-])cc1
inactive: [1] 16.2% | [2] 15.1% | [3] 25.6% | [4] -0.25% | [5] 42.3% | [6] 14.3%

OC1CCCSc2ccccc21 (stereo unspecified)
inactive: [1] 19.6% | [2] 1% | [3] -4.8% | [4] 8% | [5] 2.8% | [6] -1.45%

CC(CO)(NC(=O)c1ccccc1)C(=O)O (stereo unspecified)
inactive: [1] 13.4% | [2] 9.25% | [3] 22.5% | [4] 11.1% | [5] 3.45% | [6] 23.4%

OC1C(OCc2ccccc2)OC(COCc2ccccc2)C(OC2OC(COCc3ccccc3)C(OCc3ccccc3)C(OCc3ccccc3)C2OCc2ccccc2)C1OCc1ccccc1 (stereo unspecified)
inactive: [1] -2.1% | [2] -9.85% | [3] -13.8% | [4] -8.65% | [5] -3.3% | [6] -3.6%

CC(=O)OCC1OC(n2ccc(=O)[nH]c2=O)C(NC(=O)C(F)(F)F)C(OC(C)=O)C1OC(C)=O (stereo unspecified)
inactive: [1] 2.4% | [2] -5.4% | [3] -11.2% | [4] -11.2% | [5] -2.05% | [6] -11.7%

CCCN(CCC)CCCCCCCCN
inactive: [1] 29.1% | [2] -13.2% | [3] -3.2% | [4] 12.8% | [5] -7.9% | [6] 16.2%

Cc1cc(Cl)c(Cl)cc1NC(=O)c1ccc(Cl)cc1Cl
inactive: [1] 2.85% | [2] 6.9% | [3] 1.25% | [4] -0.95% | [5] -1.3% | [6] 17.6%

O=Cc1c(O)ccc2ccc3ccccc3c12
inactive: [1] 16.1% | [2] 7.25% | [3] 10.1% | [4] -32.7% | [5] -7.7% | [6] 16.4%

C=CC12CCCCC1C(NC)Cc1ccc(OC)c(O)c12 (stereo unspecified)
inactive: [1] 4.25% | [2] -1.65% | [3] 6.9% | [4] 1.8% | [5] 4.9% | [6] -6.9%

CC(=O)Nc1cc([N+](=O)[O-])c2[nH]c(=O)c3ccccc3c2c1
inactive: [1] -7.7% | [2] -6.7% | [3] -12.4% | [4] -9.45% | [5] -3.2% | [6] -0.15%

N/N=C(\c1ccccc1)C(Nc1ccccc1)c1ccccc1 (stereo unspecified)
inactive: [1] 11.2% | [2] -3.95% | [3] -2.05% | [4] -29% | [5] -5.15% | [6] 7.9%

CC(C)=C/C(C)=N/NC(N)=O
inactive: [1] 7.9% | [2] -4.55% | [3] -24.3% | [4] -19.1% | [5] -19.8% | [6] -32.2%

O=C(O)c1ccc(/C=N/NC(=S)Nc2cccc3cccnc23)cc1
inactive: [1] 22.1% | [2] 7.4% | [3] 6.6% | [4] 16.4% | [5] 10.2% | [6] -17.1%

C[C@]12CC[C@@H]3c4ccc(O)cc4CC[C@H]3[C@@H]1CC[C@@H]2OC(=O)CCc1ccccc1
inactive: [1] 35.1% | [2] 9.8% | [3] 26.3% | [4] 28.5% | [5] -2.4% | [6] 31.1%

CC(=O)Nc1ccc(S(=O)(=O)SC(F)(F)F)cc1
inactive: [1] 0.8% | [2] 7.25% | [3] 17.4% | [4] 24.7% | [5] 8.85% | [6] 13.7%

CCc1n[nH]c(=O)n1/N=C/c1c(O)ccc2ccccc12
inactive: [1] 0.45% | [2] 10.8% | [3] 1.05% | [4] 9.05% | [5] 6% | [6] 18.9%

CC(=O)NC1(C)C(=O)N=C(N)N=C1N (stereo unspecified)
inactive: [1] 11.2% | [2] 4.3% | [3] 11.1% | [4] -29.8% | [5] -4.9% | [6] 8.8%

O=Cc1ccccc1S(=O)(=O)O
inactive: [1] 6.65% | [2] 7.4% | [3] -6.5% | [4] -45.4% | [5] 11.2% | [6] -13.2%

OC1Cn2cc(Br)c[n+]2C1 (stereo unspecified)
inactive: [1] 8.3% | [2] -5.5% | [3] -21.5% | [4] 1.2% | [5] -2% | [6] -13.6%

O=C(N/N=C\c1ccc(Cl)cc1Cl)C1CC1
inactive: [1] -19.8% | [2] -3.8% | [3] -7.6% | [4] -19.2% | [5] -19.3% | [6] -24.9%

Cc1ccccc1C1CCCCC1OS(C)(=O)=O (stereo unspecified)
inactive: [1] -6.3% | [2] -1.35% | [3] -15.2% | [4] -7.6% | [5] 7.1% | [6] -11.1%

CC(CC(=O)O)C(C)C(=O)O (stereo unspecified)
inactive: [1] -7.9% | [2] -4.45% | [3] -6.4% | [4] -7.7% | [5] 0.5% | [6] -13.4%

COc1cc(C2c3cc4c(cc3OC(O)C2C)OCO4)cc(OC)c1OC (stereo unspecified)
inactive: [1] -11.9% | [2] 4.85% | [3] 11.7% | [4] -46.6% | [5] 16.1% | [6] -4.15%

O=[N+]([O-])c1ccc(Cn2on2-c2ccccc2)cc1
inactive: [1] 8.55% | [2] 21.1% | [3] 9.1% | [4] -16.7% | [5] 24.4% | [6] -23.9%

C/C=C(\CC)C(C#N)(CCC)C(=O)OCC (stereo unspecified)
inactive: [1] -10.2% | [2] -17.6% | [3] -21.2% | [4] -9% | [5] -33.1% | [6] -17.6%

C=CCOC(=O)NC(Cc1ccc(O)cc1)C(=O)O (stereo unspecified)
inactive: [1] -0.05% | [2] -4.85% | [3] 4.5% | [4] 3.65% | [5] -10.8% | [6] -2.45%

Cc1ccc(/C=c2\cc3oc(=O)c4cccc(c4-3)c2=O)cc1
inactive: [1] -5.3% | [2] 18.1% | [3] 58.6% | [4] 23.6% | [5] 44% | [6] 19.1%

CCOc1ccccc1N
inactive: [1] 8.75% | [2] 16.2% | [3] -34% | [4] 9.5% | [5] -32% | [6] -20.1%

CCOC(=O)c1c(N2CCCC2)ncn(Cc2ccccc2)c1=S
inactive: [1] 0.7% | [2] 12.4% | [3] 3.9% | [4] -7.75% | [5] 8.3% | [6] -5%

COC(=O)C1(CC(=O)c2cc(Cl)ccc2Cl)NC(=S)NC(=O)C1C#N (stereo unspecified)
inactive: [1] 19.9% | [2] -9.1% | [3] -8.15% | [4] 30.5% | [5] -6.75% | [6] 2.1%

Cc1ccc(N=Nc2ccc(C)cc2NC(=O)CCl)cc1
inactive: [1] -17.7% | [2] -15.8% | [3] -21.9% | [4] -21.9% | [5] 3.2% | [6] -15.2%

CC(C(O)C(F)(F)F)[N+](=O)[O-] (stereo unspecified)
inactive: [1] -1.7% | [2] -4.5% | [3] 8.65% | [4] -5.2% | [5] -2.05% | [6] 17.2%

CCOC(=O)CCC(=O)N(CC)CC
inactive: [1] 8.7% | [2] 16.6% | [3] 16.4% | [4] 9.9% | [5] -10.9% | [6] -13%

COC(=O)c1nc(NN)[nH]c(=O)c1C
inactive: [1] -2.1% | [2] -21.1% | [3] -27.6% | [4] 3.35% | [5] -26.6% | [6] -15.1%

CC(=O)[CH-]C(=O)c1ccccc1.CC(=O)[CH-]C(=O)c1ccccc1.CC[C@H](CCC(C)[C@H]1CCC2[C@@H]3CC=C4C[C@@H]([O-])CC[C@]4(C)C3CC[C@@]21C)C(C)C.CC[C@H](CCC(C)[C@H]1CCC2[C@@H]3CC=C4C[C@@H]([O-])CC[C@]4(C)C3CC[C@@]21C)C(C)C.Cl.[Ti+4] (stereo partly specified)
inactive: [1] 19% | [2] 3.9% | [3] 23.2% | [4] -11.2% | [5] 27.1% | [6] 5.05%
